# About 79,000 compounds went through this panel and 15% of them were active in at least one assay; those are over-represented in the sample as a whole. Unmarked numbers belong to inactive results. The source made the active and inactive calls. Rule as the data show it: active = growth inhibition above about 70%; inactive = the rest.
# Assay: NCI Yeast Anticancer Drug Screen. Data for the mec2-1 strain (AID 157)
# Settings: S. cerevisiae mec2-1 strain, at 50.0 µM (retest, dose inferred, filed as 5.0), hits give high values
# Summary of the method: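 Growth inhibition is read against vehicle-treated controls after compound exposure of the mec2-1 yeast strain, which is defective in DNA damage repair or cell cycle control.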
row,Structure (SMILES),growth inhibition
1,COc1ccc2nc3cccc([N+](=O)[O-])c3c(NCCNCCN(C)C)c2c1,97% (active)
2,Cc1cccc(/C=N/NC(=S)NC2CCCCC2)n1,64%
3,COC(=O)C(=O)c1c(-c2ccc(Cl)c(Cl)c2)[nH]c2[nH]n(-c3ccccc3)c(=O)c2c1=O,9%
4,c1ccc([P+](CCN2Cc3ccccc3C2)(c2ccccc2)c2ccccc2)cc1,81% (active)
5,Cc1cc(C)c2[s+]snc2c1,68%
6,CC(C)(Br)C(=O)/C=C/c1ccccc1,89% (active)
7,Cc1ccc(S(=O)(=O)NC(=O)C2C(=O)CC3(CCCCC3)CC2=O)cc1,26%
8,NC(=S)N1N=C2c3ccccc3CC[C@H]2[C@@H]1c1ccc(Cl)cc1,90% (active)
9,O=[N+]([O-])/C=C/c1cc2ccc3ccccc3c2[nH]1,98% (active)
10,O=C1C(=C2CCCC2)CCC1CN1CCCCC1 (stereo unspecified),60%
11,OC(CC(O)(C(F)(F)F)C(F)(F)F)c1ccc(C(O)CC(O)(C(F)(F)F)C(F)(F)F)cc1 (stereo unspecified),100% (active)
12,COc1cc2c(cc1OC)[C@@H](Nc1ccc(C#N)cc1)C1COC(=O)[C@@H]1C2c1cc(OC)c(O)c(OC)c1 (stereo partly specified),98% (active)
13,O=c1cccccc1[O-].O=c1cccccc1[O-].O=c1cccccc1[O-].[Eu+3],26%
14,O=C1c2ccccc2C(=O)c2sc(Nc3ccccc3Cl)nc21,99% (active)
15,NC(CCCCCCCCCCCCC(N)C(=O)c1ccccc1)C(=O)c1ccccc1 (stereo unspecified),92% (active)
16,CC1=C(C)C(=O)C2=C(OCCO2)C1=O,24%
17,c1ccc(-c2cc(C3CO3)c3ccccc3n2)cc1 (stereo unspecified),35%
18,S=C1C(=Nc2ccccc2)N(c2ccccc2)/C(=N\c2ccccn2)N1c1ccccc1,98% (active)

row,Structure (SMILES),growth inhibition
1,CCC(OC(C)=O)C1CC(C(C)C)CCC1C (stereo unspecified),34%
2,CC(C)=CCc1c2c(c(O)c3c(=O)c(-c4ccc(O)c(O)c4)coc13)C=CC(C)(C)O2,93% (active)
3,O=C(NC(N1CCN(c2cc3c(cc2F)c(=O)c(C(=O)O)cn3C2CC2)CC1)(C(F)(F)F)C(F)(F)F)c1ccccc1,35%
4,Fc1cc(F)c(F)c(S)c1F,97% (active)
5,COc1ccc2cc3c4cc5c(cc4cc[n+]3cc2c1OC)OCO5,97% (active)
6,CCCCCCCCNCCCCCCCC,100% (active)
7,Nc1cc(Cl)ccc1Nc1ccccc1,99% (active)
8,O=C(/C(=C/c1ccc(O)cc1)c1ccccc1)c1ccccc1,97% (active)
9,O=Cc1ccccc1C=O,32%
10,C1=CCN([B-](c2ccccc2)[C+]2CCCCC2)C=C1,96% (active)
11,CC/C(=C(\c1ccccc1)c1ccc(OCC[N+](C)(C)C)cc1)c1ccccc1,31%
12,O=S(=O)(c1cccc(C(F)(F)F)c1)N1c2ccccc2-n2cccc2C1c1cccnc1 (stereo unspecified),97% (active)
13,Nc1ccc2c(c1)C(=O)c1c(F)cccc1-2,-25%
14,CN(C)/C(=N/C(=S)Nc1ccccc1)SCc1ccccc1,76% (active)
15,CCN(CC)C(=S)N/N=C(\C)c1ccccc1O,98% (active)
16,CC(C)OC(=O)NNc1cc(Cl)ccc1Cl,20%
17,CC(C)CCC[C@@H](C)[C@H]1CC[C@H]2[C@@H]3CC[C@H]4C[C@H](N)CC[C@]4(C)[C@H]3CC[C@]12C,-12%
18,O=C1c2ccccc2-c2ccc(N=Cc3ccccc3)cc21,21%

# — PubChem BioAssay (NCI)
